Test results reported in PubChem BioAssay (NCATS).
Records with an inconclusive call do not appear. Unmarked numbers belong to inactive results. Active and inactive are the calls of the source. Calls come from the whole dose curve; as a rule, active = well fitted activation curve with a large enough effect; inconclusive = small, poorly fitted or top-dose-only effect; inactive = no such curve, though single readings can be large or run the other way. Square brackets hold non-standard residues; d marks the D form. Peptide text beside a SMILES is read from it. dPhe(4-Cl) = N[C@H](Cc1ccc(Cl)cc1)C(=O)O; d2Nal = N[C@H](Cc1ccc2ccccc2c1)C(=O)O; dCit = NC(=O)NCCC[C@@H](N)C(=O)O; d3Pal = N[C@H](Cc1cccnc1)C(=O)O

target: Cellular tumor antigen p53 (Homo sapiens) (UniProt P04637); experiment: Primary qHTS for small molecule compounds that upregulate eGFP-tagged delta133p53alpha (in N-terminal) cells. (AID 2060322); details: NCI-H358 eGFP-delta133p53alpha fluorescence, 24 h; activation: active compounds read high; note: nearly all actives have a fitted effect of over 75% in size;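 for activation: cells pre-induced with doxycycline then dosed without doxycycline; series mostly up to about 56 µM; 0% = DMSO vehicle and 100% = reference activator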
Sequence (P04637 whole entry, looked up): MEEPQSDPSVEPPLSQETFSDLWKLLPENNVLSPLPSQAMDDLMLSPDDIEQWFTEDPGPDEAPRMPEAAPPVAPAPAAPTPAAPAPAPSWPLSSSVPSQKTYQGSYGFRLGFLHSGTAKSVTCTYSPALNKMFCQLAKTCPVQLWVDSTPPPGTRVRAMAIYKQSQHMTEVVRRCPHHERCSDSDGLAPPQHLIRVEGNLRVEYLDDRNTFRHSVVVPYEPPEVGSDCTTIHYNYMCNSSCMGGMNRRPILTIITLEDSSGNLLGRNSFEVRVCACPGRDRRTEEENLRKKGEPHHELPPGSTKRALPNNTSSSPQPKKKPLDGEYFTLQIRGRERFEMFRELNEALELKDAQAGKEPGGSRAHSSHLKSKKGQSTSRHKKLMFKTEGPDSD
Method in brief: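 NCI-H358 cells pre-induced 24 h with 10 ng/ml doxycycline for eGFP-delta133p53alpha, plated dox-free and exposed 24 h at 37C to titrated compounds. Fixed, Hoechst-stained; gated GFP peak intensity by laser scanning cytometry, normalized to DMSO (0%) and 57.5 uM 5-azacytidine (100%).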
Potency is the fitted concentration of half-maximal effect.

Row | SMILES | activation [%] | Potency
1 | C[C@@H]1CCO[C@H]2Cn3cc(C(=O)NCc4ccc(F)cc4F)c(=O)c(O)c3C(=O)N12 | 32.3 | 
2 | COc1ccccc1-c1c[nH]c2ncc(-c3cncc(C(=O)N(C)C)c3)cc12 |  | 21.3 µM (active)
3 | O=C(O)c1cccc(CN2C(=O)/C(=C(\c3ccccc3)c3ccc(Cl)cc3)c3ccccc32)c1 | -4.46 | 
4 | COc1ccc(C2OCC3C(c4cc(OC)c5c(c4)OCO5)OCC23)cc1OC (configuration not stated) | -8.4 | 
5 | COC1CC(O[C@H]2CC[C@@]3(C)C(=CC[C@]4(O)C3[C@H](O)[C@@H](O)[C@]3(C)[C@@H]([C@H](C)O)CC[C@@]34O)C2)OC(C)C1OC1CC(OC)C(OC2CC(OC)C(OC3OC(C)C(OC4OC(CO)C(O)C(O)C4O)C(OC)C3O)C(C)O2)C(C)O1 (some centres not stated) | -4.58 | 
6 | COC(=O)/C=C/c1ccc(O[C@@H]2O[C@H](CO)[C@@H](O)[C@H](O)[C@H]2O)cc1 | -8.04 | 
7 | C=C1C(OC2OCC(O)C(O)C2O)CC2C(C)(C)C(O)CCC2(C)C1CC/C(C)=C\CO (configuration not stated) | 7.63 | 
8 | COC(=O)C(C)C1CCC2(C)C(=O)C=CC(C)(O)C2C1O (configuration not stated) | 26 | 
9 | CCC(C)/C=C(C)/C=C/c1cc2c(cn1)C(=O)C(C)(OC(C)=O)C(O)=C2Cl (configuration not stated) | -6.11 | 
10 | CC(=O)O[C@H]1[C@H](O[C@H]2[C@@H]3C=CO[C@@H](O[C@@H]4O[C@H](CO)[C@@H](O)[C@H](O)[C@H]4O)[C@@H]3[C@@]3(CO)O[C@@H]23)O[C@@H](C)[C@H](OC(=O)/C=C/c2ccccc2)[C@H]1OC(=O)/C=C/c1ccccc1 | -7.63 | 
11 | [N-]=[N+]=N[C@]1(CO)O[C@@H](n2ccc(=O)[nH]c2=O)[C@@H](O)[C@@H]1O | 7 | 
12 | CC1(C)CC[C@]2(C(=O)O[C@@H]3O[C@H](CO)[C@@H](O)[C@H](O)[C@H]3O)CC[C@]3(C)C(=CCC4[C@@]5(C)C[C@@H](O)[C@H](O)[C@](C)(C(=O)O)C5CC[C@]43C)C2C1O (some centres not stated) | -2.68 | 
13 | Nc1nc2c(ncn2CCC(CO)CO)c(=O)[nH]1 | -5.36 | 
14 | C[C@@H]1C[C@H](O)/C=C/[C@H](O)[C@@H](O)CC(=O)O1 | -9.92 | 
15 | CC(=O)O[C@@H]1[C@@H](OC(=O)/C=C/c2ccccc2)[C@@H](OC(C)=O)[C@H](O[C@H]2[C@@H]3C=CO[C@@H](O[C@@H]4O[C@H](CO)[C@@H](O)[C@H](O)[C@H]4O)[C@@H]3[C@@]3(CO)O[C@@H]23)O[C@H]1C | -12.2 | 
16 | CC1(C)C2CC=C(COC3OC(COC4OCC(O)(CO)C4O)C(O)C(O)C3O)C1C2 (configuration not stated) | 18.3 | 
17 | CC(C)=CCC[C@](C)(O[C@@H]1O[C@H](CO[C@@H]2O[C@H](CO)[C@@H](O)[C@H](O)[C@H]2O)[C@@H](O)[C@H](O)[C@H]1O)C1CC[C@]2(C)[C@@H]1[C@H](O)CC1[C@@]3(C)CC[C@H](O[C@@H]4O[C@H](CO)[C@@H](O)[C@H](O)[C@H]4O[C@@H]4O[C@H](CO)[C@@H](O)[C@H](O)[C@H]4O)C(C)(C)[C@@H]3CC[C@]12C (some centres not stated) | -6.25 | 
18 | CC(C)=CCC/C(C)=C/COCC1OC(n2ccc(=O)[nH]c2=O)C(O)C1O (configuration not stated) | 17 | 
19 | O=S(=O)(O)c1ccc(Nc2ncnc3c2ncn3[C@@H]2O[C@H](CO)[C@@H](O)[C@H]2O)cc1 | -3 | 
20 | CC1=CC(=O)CC(C)(C)C1CCC(C)O[C@@H]1O[C@H](CO)[C@@H](O)[C@H](O)[C@H]1O (some centres not stated) | -3.57 | 
21 | C[C@@H]1O[C@@H](O[C@H]2[C@H](OC(=O)[C@]34CCC(C)(C)C[C@H]3C3=CCC5[C@@]6(C)C[C@H](O)[C@H](O[C@@H]7O[C@H](CO)[C@@H](O)[C@H](O)[C@H]7O)[C@@](C)(CO)C6[C@H](O)C[C@@]5(C)[C@]3(C)CC4)OC[C@H](O)[C@@H]2O)[C@H](O)[C@H](O)[C@H]1O[C@@H]1OC[C@@H](O)[C@H](O[C@@H]2OC[C@](O)(CO)[C@H]2O)[C@H]1O (some centres not stated) | 5.36 | 
22 | CC(=O)N[C@H](Cc1ccc2ccccc2c1)C(=O)N[C@H](Cc1ccc(Cl)cc1)C(=O)N[C@H](Cc1cccnc1)C(=O)N[C@@H](CO)C(=O)N[C@@H](Cc1ccc(O)cc1)C(=O)N[C@H](CCCNC(N)=O)C(=O)N[C@@H](CC(C)C)C(=O)N[C@@H](CCCN=C(N)N)C(=O)N1CCC[C@H]1C(=O)N[C@H](C)C(N)=O (Ac-[d2Nal][dPhe(4-Cl)][d3Pal]SY[dCit]LRP[dA]-NH2) | 13 | 
